Screens as filed in PubChem.
RXFP1 antagonist: blocks the human relaxin receptor RXFP1. AID 1259400. HEK293-RXFP1, relaxin-stimulated cAMP HTRF, 30 min; stronger effect = lower value. Q9HBX9. activity change, negative = inhibition, % at 57.5 µM. hit rate 0.59% among 350,000;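 active means activity change of -60% or lower, but not beyond a set lower limit; inconclusive means change between -60% and -40%, or beyond the set limit; inactive means change above -40%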; further: on the % scale 0 is the no-effect control and ±100 the full control effect
TSHR antagonist: antagonists of human thyroid stimulating hormone receptor; P16473; TSHR-expressing cells, TSH-stimulated cAMP HTRF, 2 h; stronger effect = lower value; activity change, negative = inhibition, % at 11.5 µM; hit rate 0.2% among 330,000; AID 504810;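 active means activity change below a set negative limit, meaning inhibition stronger than a set level, cut at about -70% in these data; inconclusive means activity change between two set negative limits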; further: on the % scale 0 is the no-effect control and ±100 the full control effect
Target sequence (P16473 whole entry, looked up): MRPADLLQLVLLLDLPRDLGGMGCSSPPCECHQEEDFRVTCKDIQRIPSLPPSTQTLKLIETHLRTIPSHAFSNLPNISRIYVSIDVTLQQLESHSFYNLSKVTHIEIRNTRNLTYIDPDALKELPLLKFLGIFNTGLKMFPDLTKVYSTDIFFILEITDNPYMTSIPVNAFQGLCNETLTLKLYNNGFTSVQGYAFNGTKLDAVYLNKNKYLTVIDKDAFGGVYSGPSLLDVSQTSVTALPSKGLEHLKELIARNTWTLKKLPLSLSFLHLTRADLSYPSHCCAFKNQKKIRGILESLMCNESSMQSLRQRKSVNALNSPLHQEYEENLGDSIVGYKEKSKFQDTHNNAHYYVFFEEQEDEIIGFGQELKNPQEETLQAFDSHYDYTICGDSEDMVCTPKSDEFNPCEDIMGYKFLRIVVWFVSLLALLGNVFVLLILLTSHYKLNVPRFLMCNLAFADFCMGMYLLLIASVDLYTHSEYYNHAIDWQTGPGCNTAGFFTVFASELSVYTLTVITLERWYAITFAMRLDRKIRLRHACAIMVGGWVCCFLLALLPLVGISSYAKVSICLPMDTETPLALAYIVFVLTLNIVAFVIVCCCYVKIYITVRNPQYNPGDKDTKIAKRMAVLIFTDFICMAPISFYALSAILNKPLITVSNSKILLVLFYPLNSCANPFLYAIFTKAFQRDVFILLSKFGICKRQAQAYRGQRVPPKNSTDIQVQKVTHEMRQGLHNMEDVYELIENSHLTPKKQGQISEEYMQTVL
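Cell-based HTRF cAMP assay; TSHR cells + compound, TSH EC80 (4nM final), 2 h, 37 deg C. Lysis with anti-cAMP cryptate and cAMP-d2, 30 min RT, read 665/620 nm.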
gsp antag: antagonizes gsp, the McCune-Albright syndrome mutation. gsp-mutant cells, cAMP HTRF, 30 min. Potency, µM (doses to about 76.9 µM), inactives show at the top dose activity change, negative = inhibition, hits mostly inhibitors. hit rate 0.4% among 340,000. AID 624288; calls by dose curve; cell line not stated here;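 further: intracellular cAMP measured with PDE inhibitor Ro 20-1724 present during compound exposure; potency means the concentration at half of the fitted maximal effect; on the % scale 0 is the no-effect control and ±100 the full control effect; nearly all actives have a fitted effect of over 65% in size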
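Measurement of cellular cAMP by homogeneous time-resolved fluorescence following a 30 min compound exposure at 37C. The PDE inhibitor […] was present throughout; the assay buffer was DPBS with 0.05% BSA and 0.005% Tween 20.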
Akt phos inh: Akt phosphorylation inhibition; Neuro2A IGF-stimulated pAkt S473 HTRF, 20 min; stronger effect = lower value; activity change, % for hits at 50 µM; hit rate 0.32% among 360,000; AID 651550; in the data active means activity change below about -80%; inconclusive means mostly about -51% to -80%; further: on the % scale 0 is the no-effect control and ±100 the full control effect
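Neuro2A cells in DMEM with 0.5% FBS, overnight at 37 deg C, given compound at single 50 µM final, then IGF (6 nM final) for 20 min at 37 deg C. Lysed; phospho-Akt Ser473 by HTRF after 24 h, 665/615 ratio.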
gsp ag: agonists of gsp mutant (McCune-Albright syndrome) | hit rate 0.13% among 340,000 | gsp mutant cells, cAMP HTRF, 30 min | AID 624287 | Potency, µM (highest dose often 76.9 µM), for the others: top-dose activation (cAMP increase), usual class: activators; active means well fitted activation curve with a large enough effect; inconclusive means small, poorly fitted or top-dose-only effect, or another doubt; inactive means no such curve, though single readings can be large or run the other way; cell line not stated here;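 further: phosphodiesterase inhibitor Ro 20-1724 added with compounds to block cAMP breakdown; potency means the concentration at half of the fitted maximal effect; nearly all actives have a fitted effect of over 60% in size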
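Cells in DMEM/10% FBS with G418 were pretreated with compounds in DMSO plus […] (300 uM stock) for 30 min at 37C. cAMP was measured by HTRF (cAMP-d2 plus anti-cAMP antibody-K) after 30 min at room temperature.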
RXFP1 agonist: RXFP1 (human) receptor agonism; Q9HBX9; HEK293T-RXFP1 cAMP TR-FRET, 30 min; response scale: percent of porcine relaxin response, buffer zero; Potency, µM (doses to about 57.5 µM), for inactives: at the top dose activation, actives largely listed as activators; hit rate 0.3% among 370,000; AID 2676; active means well fitted activation curve with a large enough effect; inconclusive means small, poorly fitted or top-dose-only effect; further: potency means the concentration at half of the fitted maximal effect; on the % scale 0 is the no-effect control and ±100 the full control effect; nearly all actives have a fitted effect of over 60% in size
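HEK293T cells stably expressing RXFP1 were pretreated with the PDE4 inhibitor Ro 20174, exposed to compounds for 30 min at 37C, lysed, and cAMP was read by TR-FRET. Data normalized to buffer (basal) and 29 nM porcine relaxin (100%).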
Active calls of the source: *; i = inactive; ? = inconclusive; . = no result given; [ ] = remark or other dose. An excerpt weighted towards active compounds, which were near 1.3% of everything screened.

SMILES	RXFP1 antagonist	TSHR antagonist	gsp antag	Akt phos inh	gsp ag	RXFP1 agonist
CCCc1ncc(C(=O)O)s1	-0.5	.	.	.	.	.
COc1cc(C(=O)Nc2sc(C(=O)N3CCOCC3)c(C)c2C#N)cc(OC)c1OC	3.7	2.9	18.2%	-106.6%*	-0.3%	4.5%
CCCCOc1cccc(C2/C(=C(/O)c3ccc4c(c3)CC(C)O4)C(=O)C(=O)N2CCN2CCOCC2)c1 (stereo unspecified)	-7.5	8.9	-4.4%	i	?	28.2µM*
Cc1csc(C(C#N)C(=O)c2cc3ccccc3o2)n1 (stereo unspecified)	-18.3	-26.5	25.1µM*	i	10.4%	-0.2%
CC1CN(CCOc2cccc(Oc3ccccc3)c2)CC(C)O1 (stereo unspecified)	-9.8	6.7	7.3%	i	10.8%	-1.7%
Cc1cc(C)nc(NN2C(=O)/C(=C/c3ccc(O)cc3)SC2=S)n1	-116.2*	-29.5	?	i	18.2%	1.3%
CC(C)(C)OC(=O)C[C@@H]1C/C=C\C[C@@H](CC(=O)N(CCO)Cc2ccccc2)C(=O)N[C@H](C(C)(C)C)COC1=O	.	-9.6	4.1%	i	2.3%	.
COc1cc(/C=C2\Oc3cc(O)ccc3C2=O)ccc1O	15.3	-6.0	-7.4%	i	28.2µM*	16.4%
Cc1ccc(-c2nnc(SCC(=O)O)n2N)cc1	-3.4	9.0	1.5%	i	?	1.4%
O=C(NCCn1cc(SCc2ccccc2F)c2ccccc21)c1cccs1	.	.	.	.	.	2.8%
CN(Cc1ccccc1)C(=O)COC(=O)CNS(=O)(=O)c1ccc2ccccc2c1	-13.1	-2.1	-18.6%	i	-8.1%	0.4%
COC(=O)c1sc(NC(=O)c2c(OC)cccc2OC)c(C#N)c1C	0.1	18.6	46.2%	i	28.2µM*	?
Clc1ccc(OCCCNCc2ccccc2)c(Br)c1	-76.7*	-2.9	7.2%	i	-57.0%	-2.4%
O=C(Nc1ccccc1C(=O)N1CCN(c2cccc(Cl)c2)CC1)C1=CSCCO1	17.6	-132.3*	-14.8%	i	-22.3%	-0.6%
CCOC(=O)CSc1nnc2n(-c3ccccc3)c(=O)c3c4c(sc3n12)COC(C(C)C)C4 (stereo unspecified)	-1.6	.	.	.	.	0.5%
N#CC(=C=[N-])C1=C(C#N)C(c2ccccc2F)C([n+]2ccccc2)C(O)(C2CC2)N1 (stereo unspecified)	32.8	1.5	6.7%	i	18.4%	25.1µM*
O=C(CSc1nncs1)Nc1cc(S(=O)(=O)N2CCOCC2)ccc1N1CCCC1	-0.5	12.4	8.6%	i	22.4µM*	17.5%
COc1ccc(S(=O)(=O)N(C)C)cc1NC(=O)CSc1nncs1	8.2	7.5	18.7%	i	43.5%[15.4 µM]	17.8µM*
OCCNc1ncnc2c1c(-c1ccccc1)c(-c1ccccc1)n2Cc1ccco1	0.6	-5.9	-21.4%	i	0.8%	1.3%
Cn1c(/C=C/c2ccccc2)nc2ccccc21	-4.4	-0.3	-10.0%	i	24.1%	6.3%
CCNC(=O)[C@@H]1CCCN1C(=O)[C@H](CCCN=C(N)N)NC(=O)[C@H](CC(C)C)NC(=O)CNC(=O)[C@H](Cc1ccc(O)cc1)NC(=O)[C@H](CO)NC(=O)[C@H](Cc1c[nH]c2ccccc12)NC(=O)[C@H](Cc1cnc[nH]1)NC(=O)[C@@H]1CCC(=O)N1	-8.7	.	.	.	.	.
O=C(Cc1cccc(NC(=O)C2CCN(C(=O)C3CCCC3)CC2)c1)Nc1cccc(C(=O)N2CCCCC2)c1	.	.	9.6%	i	.	.
O=C(NCCN1CCOCC1)C(=O)c1c[nH]c2ccccc12	1.5	-9.7	3.8%	i	-0.7%[15.4 µM]	2.1%
Nc1cc(C(=O)O)ccc1N1CCCCCC1	-13.3	-0.6	-11.8%	i	19.4%	1.2%
Cc1nc2scc(C)n2c(=O)c1S(=O)(=O)N1CCN(c2ccccc2)CC1	4.6	4.4	16.8%	i	?	21.6%
SMILES	RXFP1 antagonist	TSHR antagonist	gsp antag	Akt phos inh	gsp ag	RXFP1 agonist
CSCC[C@H](NC(=O)COc1ccc(Cl)cc1)c1nc2ccccc2[nH]1	0.7	24.4	7.94µM*	i	3.5%[15.4 µM]	-0.2%
Cc1nc(-c2c(C(F)(F)F)noc2-c2ccc(O)cc2O)cs1	-2.7	-19.2	-7.2%	i	0.1%	-0.1%
Cc1n[nH]c(C)c1N1C(=O)c2cccc3c(Br)ccc(c23)C1=O	1.0	52.9	7.0%	-113.4%*	11.3%	-1.2%
CCc1ccc(/C=N/NC(=O)c2cc(-c3ccncc3)nc3ccccc23)s1	1.6	14.0	7.1%	i	0.2%	2.4%
CCN(CC)C(=O)c1[nH]cnc1C(=O)Nc1ccon1	.	-2.4	11.9%	i	17.5%	1.1%
CN(C)S(=O)(=O)n1cnc([C@@H]2[C@@H]3C(=O)OC[C@@H]3C[C@]23N=CN(Cc2ccccc2)C3=O)c1	.	-30.5	7.2%	i	-3.5%	0.3%
COc1cc(/C=C2\COC/C(=C\c3cc(OC)c(OC)c(OC)c3)C2=O)cc(OC)c1OC	-62.8*	-24.3	?	i	13.5%	14.2%
COc1ccc(CCN2C(=O)C=CC2=O)cc1OC	?	.	-8.2%	i	8.4%	.
Cc1cccc(C)c1NC(=O)CSc1nnc(-c2ccco2)c(-c2ccco2)n1	-67.8*	13.2	-9.3%	i	9.0%[15.4 µM]	0.0%
Cc1ccccc1NC(=O)CSc1nnc(-c2ccco2)c(-c2ccco2)n1	-29.9	8.1	3.3%	i	-2.2%	-2.6%
COc1cccc(OCCCn2c(-c3ccc(Cl)cc3)nc3ccccc3c2=O)c1	-2.9	.	.	.	.	-2.4%
CCC(=O)N1CCc2cc(S(=O)(=O)NC(CC(C)C)C(=O)NCc3ccc(F)cc3)ccc21 (stereo unspecified)	-17.5	.	.	.	.	2.7%
CCc1c(C(=O)Nc2cc(C)cc(C)c2)[nH]c(C)c1C(C)=O	-8.6	-11.3	35.5µM*	i	-7.0%	-1.4%
Nc1nc(-c2ccccc2)c(-c2ccccc2)s1	1.7	-8.1	-31.1%	i	1.2%	2.1%
CC1CCCC(CC(=O)O)(CC(=O)O)C1 (stereo unspecified)	11.9	3.1	11.4%	i	3.1%	0.0%
Cc1cnc(C(=O)Nc2cccc3cccnc23)cn1	-20.5	-7.3	-6.9%	-109.0%*	1.8%	0.8%
CC1(C)Oc2cc(N)c([N+](=O)[O-])cc2O1	4.5	-16.2	3.2%	i	4.0%	0.3%
CC(O)(c1ccccc1)c1nc(-c2ccc(S(C)(=O)=O)cc2)cs1 (stereo unspecified)	.	.	.	i	.	.
